Hit rate of the full screen: of about 140,000 compounds, about 2,100 (1.5%) were called active. This excerpt belongs to a sample that is enriched for actives. Unmarked numbers belong to inactive results. No stated cut-off is given here; in the data, active means protection mostly above about 24% (no sharp cut-off); inactive means mostly below about 26%.
Assay: compounds protecting cells from measles virus cytopathic effect, primary screen, measles RdRp inhibitor project, single point, MLSMR library, absorbance (AID 841)
Conditions: Measles virus-infected cells, CPE protection, at 4 µM, hits give high values
With O=C1CC(c2cccc(F)c2)C2=C(CCCC2=O)N1 (centres undefined) the protection (pct of control) was 11.2%.
In the case of COCCCNC(=S)NC(=O)c1ccc([N+](=O)[O-])cc1, the protection (pct of control) was 65.1% (active).
For Cc1ccc(-c2csc(NC(=O)Cc3cccs3)n2)cc1C, the protection (pct of control) was 42.2% (active).
For CCCCc1cc2c(s1)CCCC/C2=N/O, the protection (pct of control) was 5.03%.
With CSCc1cc(N(C)C)nc(SCc2ccc(Cl)cc2Cl)n1 the protection (pct of control) was 3.22%.
For CC(=O)COc1ccc2c(-c3ccccc3)cc(=O)oc2c1, the protection (pct of control) was 68.7% (active).
In the case of Cc1ccc(SCC(=O)Nc2ccc3c(c2)OCCO3)cc1, the protection (pct of control) was 26.6% (active).
With O=C(CNC(=O)C(c1ccccc1)c1ccccc1)N/N=C\c1ccc2c(c1)OCO2 the protection (pct of control) was 17.5%.
CC(=O)N1CCN(CCN=CC2=C(O)CC(C)(C)CC2=O)CC1 showed a protection (pct of control) of 2.75%.
CCCCn1c(=O)c(CCC(=O)OCC(=O)Nc2ccc(C)c(Cl)c2)nc2ccccc21 showed a protection (pct of control) of 23.4%.
Work on COc1ccc(NC(=O)COC(=O)c2ccc(NS(=O)(=O)/C=C/c3ccccc3)cc2)cc1 yielded a protection (pct of control) of 6.22%.
Compound O=C(NC(CC(=O)N1CCN(c2ccccc2)CC1)c1ccccc1)c1ccccc1Cl (centres undefined) has a protection (pct of control) of 5.39%.
For COC(=O)[C@H](Cc1ccccc1)NC(=O)[C@@H]1C[C@H]1[C@@H](NC(=O)OCc1ccccc1)c1ccccc1, the protection (pct of control) was 49.5% (active).
In the case of COc1cc(OC)nc(NC(=O)CCl)n1, the protection (pct of control) was 15.4%.
For C=CCc1ccccc1OCC(=O)N/N=C/c1ccccc1OCC, the protection (pct of control) was 1.64%.
In the case of Cc1noc(/C=C/c2ccco2)c1S(=O)(=O)N1CCC(C(=O)Nc2ccc(Cl)cn2)CC1, the protection (pct of control) was 7.95%.
In the case of Cc1cc(C)c(C2C3=C(Nc4c2c(C)nn4-c2ccccn2)c2ccccc2C3=O)c(C)c1 (centres undefined), the protection (pct of control) was 7.66%.
Work on CCOC(=O)c1sc(NC(=O)COc2ncnc3ccccc23)c(C(=O)OCC)c1C yielded a protection (pct of control) of 23.3%.
CCC(C)NCCOCCOc1ccc(Br)cc1C (centres undefined) showed a protection (pct of control) of 5.1%.
Cc1cc(C(=O)CSc2nc(N)cc(=O)[nH]2)c(C)n1-c1cccc(F)c1 gave a protection (pct of control) of 24.8%.
For CCc1ccc(NC2Nc3cc(C)nn3S2)cc1 (centres undefined), the protection (pct of control) was 40.8% (active).
With COC(=O)c1ccc(C(=O)OC)c(NC(=S)N2CCN(c3ccc(F)cc3)CC2)c1 the protection (pct of control) was 54.6% (active).
For CCOc1cc(C(=O)Nc2c(C)ccc3nsnc23)cc(OCC)c1OCC, the protection (pct of control) was 37.8% (active).
Compound CC1(C)CC(=O)C2=C(C1)Nc1cc(C(=O)c3ccccc3)ccc1NC2c1ccccn1 (centres undefined) has a protection (pct of control) of 2.11%.
In the case of COc1ccc(Cl)cc1C(=O)NCc1cn(C)nc1C, the protection (pct of control) was 42.3% (active).
For O=C(CN1CCCCCC1)N1c2ccccc2Sc2ccc(C(F)(F)F)cc21, the protection (pct of control) was 27.8% (active).
For COC(=O)c1ccc(NC(=O)CSc2nnc(Cc3cccn3C)n2-c2ccc(F)cc2)cc1, the protection (pct of control) was 43.4% (active).
For Cn1c2c(c(=O)n(C)c1=O)[C@@H]1c3c(ccc4ccccc34)OC[C@@H]1CO2, the protection (pct of control) was 38.9% (active).
COc1ccc(Br)cc1CN(C)CC(=O)Nc1cc([N+](=O)[O-])ccc1OC showed a protection (pct of control) of 4.74%.
CCOc1ccc(S(=O)(=O)N2CCCCCC2)c2ccccc12 gave a protection (pct of control) of 3.16%.
Work on COc1cc(Cl)c(C)cc1NC(=O)CSc1nnc(-c2cccnc2)n1Cc1ccco1 yielded a protection (pct of control) of 6.16%.
COc1ccc(CCNC(=O)C2CCN(c3nn4c(=O)cc(C)nc4s3)CC2)cc1OC showed a protection (pct of control) of 0.06%.
For Cc1cc(=O)n2nc(N3CCCC(C(=O)N4CCN(C)CC4)C3)sc2n1 (centres undefined), the protection (pct of control) was 14.9%.
Compound COCc1c(C(=O)N/N=C/C2CC=CCC2)nnn1-c1nonc1N (centres undefined) has a protection (pct of control) of 5.58%.
Work on CS(=O)(=O)c1ccc2nc(NC(=O)C3C4C=CC(C4)C3C(=O)O)sc2c1 (centres undefined) yielded a protection (pct of control) of 18.3%.
For Fc1c(F)c(C(F)(F)F)c(F)c(F)c1N1CCN(c2ccc3nnc(C(F)(F)F)n3n2)CC1, the protection (pct of control) was 52.3% (active).
COC(=O)c1ccccc1NC(=O)CSc1nnnn1C showed a protection (pct of control) of 30.8%.
In the case of CCCCOc1ccc(CSC(=N)N)cc1[N+](=O)[O-], the protection (pct of control) was 23.1%.
CC(Oc1ccccc1F)C(=O)NN (centres undefined) gave a protection (pct of control) of 17.6%.
Compound Cc1ccc(S(=O)(=O)N(C)C)cc1NC(=O)COC(=O)c1c(C)noc1C has a protection (pct of control) of 9.42%.
With COc1ccc([N+](=O)[O-])cc1NC(=O)CCc1ccccc1 the protection (pct of control) was 101% (active).
In the case of O=C(Cn1nc(Cc2cccnc2)c2ccccc2c1=O)NCC1CCCO1 (centres undefined), the protection (pct of control) was 2.54%.
With COc1ccc(CNC(=O)CN(Cc2ccc(Cl)cc2)S(C)(=O)=O)cc1 the protection (pct of control) was 24.2%.
Cc1ccc(-c2nc(C)sc2CC(=O)OCC(=O)Nc2c(F)cccc2F)cc1 gave a protection (pct of control) of 4.46%.
With CCC(=O)Nc1sc(C(=O)N2CCCCC2)c(C)c1C#N the protection (pct of control) was 34.3% (active).
CCOc1ccc(-c2n[nH]c(=S)n2/N=C/c2cc3c(cc2[N+](=O)[O-])OCO3)cc1 showed a protection (pct of control) of 2.01%.
For CCOc1ccc(Nc2nc(Cc3nnc(SCC(=O)NC4CCCC4)n3C)cs2)cc1, the protection (pct of control) was 4.14%.
CC1CCCN(S(=O)(=O)c2ccc(N(C(=O)c3cnccn3)C(C(=O)NC3CCCCC3)c3cccs3)cc2)C1 (centres undefined) showed a protection (pct of control) of 5.77%.
For Cc1ccc(Cn2ccc(NC(=O)c3cc(C(C)C)on3)n2)cc1, the protection (pct of control) was 10.8%.
In the case of CN(CC(=O)Nc1ccc(N2CCOCC2)cc1)CC(=O)Nc1ccccc1[N+](=O)[O-], the protection (pct of control) was 21%.
In the case of Cc1ccc(-c2nc3c(cnn3-c3ccccc3)c(=O)o2)cc1, the protection (pct of control) was 8.52%.
With Cc1ccc(-c2nn(-c3ccccc3)cc2/C=N/NC(=O)c2ccc3c(c2)OCO3)cc1 the protection (pct of control) was 11.1%.
With O=C(Nc1ccccc1)N1CCN(Cc2ccccc2)CC1 the protection (pct of control) was 65.6% (active).
C=CCn1c(=N)n(CC(O)COc2ccc(OC)cc2)c2ccccc21 (centres undefined) gave a protection (pct of control) of 19.9%.
In the case of CC1(C)CC(=O)C(C=NCc2cccnc2)=C(O)C1, the protection (pct of control) was 2.03%.
CC1CN(S(=O)(=O)c2ccc(C(=O)Nc3sccc3C(N)=O)cc2)CC(C)O1 (centres undefined) gave a protection (pct of control) of 9.47%.
In the case of Cc1ccc(-n2c(SCC(=O)Nc3ncc(Cl)cc3Cl)nc3ccccc32)cc1, the protection (pct of control) was 45.3% (active).
CCCOC(=O)c1ccc(N2C(=O)c3ccccc3C2=O)cc1 showed a protection (pct of control) of 1.17%.
For CC1(C)CC(=O)C(C=NCCC2=CCCCC2)=C(O)C1, the protection (pct of control) was 36.1% (active).
For COc1ccc(S(=O)(=O)Nc2ccc(F)cc2)c(C)c1C, the protection (pct of control) was 62% (active).
Compound Fc1ccc(CNCc2ccc(Br)cc2)cc1 has a protection (pct of control) of 8.72%.
Compound O=C(CN1C(=O)/C(=C\c2ccccc2F)SC1=S)Nc1nc2ccccc2s1 has a protection (pct of control) of 6.1%.
For COC(=O)[C@H]1Cc2cnoc2C[C@]1(C)C(=O)O, the protection (pct of control) was 8.42%.
For CCNC(=S)N1CCN(c2ncccn2)CC1, the protection (pct of control) was 20.9% (active).
Compound Cc1ccc(-c2csc(SCC(=O)Nc3cc(C)on3)n2)cc1 has a protection (pct of control) of 7.27%.
CCCc1ccc(-c2csc(NC(=O)Cc3cccs3)n2)cc1 showed a protection (pct of control) of 25%.
With Cc1cccc(NC(=O)/C=C/c2ccc3c(c2)OCO3)n1 the protection (pct of control) was 46.6% (active).
CCC(=O)Nc1cccc(NC(=O)c2cccnc2)c1 gave a protection (pct of control) of 5.87%.
With CC(C)c1nccn1S(=O)(=O)c1cc([N+](=O)[O-])ccc1Cl the protection (pct of control) was 14.2%.
For CCOC(=O)c1c(C)n(C)c2ccc(OC)c(NS(=O)(=O)CC)c12, the protection (pct of control) was 7.46%.
With CCOC(=O)C1CCN(C(=O)/C=C/c2cc(OC)c(OC)c(OC)c2)CC1 the protection (pct of control) was 18%.
With Cc1ccc(SCCC(=O)OCC(=O)Nc2ncc(Cl)cc2Cl)cc1 the protection (pct of control) was 25.6%.
Work on O=C(COc1ccccc1)NCc1ccc2c(c1)OCO2 yielded a protection (pct of control) of 17.1%.
Work on COc1ccc(NC(=O)c2sc(N3CCOCC3)nc2-c2ccccc2)c(OC)c1 yielded a protection (pct of control) of 7.3%.
Work on O=C(N/N=C\c1ccc(Br)cc1)c1ccc(Cn2cccn2)o1 yielded a protection (pct of control) of 5.4%.
Cc1ccnc(N2CCC(C(=O)NC3CCCCCC3)CC2)n1 showed a protection (pct of control) of 6.88%.
For COc1ccc(/C=C/C(=O)Nc2ccc3c(c2)OCCO3)cc1OC, the protection (pct of control) was 18.3%.
Compound Cc1cc(-c2ccc(/C=N/n3cnnc3)o2)c([N+](=O)[O-])cc1C has a protection (pct of control) of 28.4%.
C=C(C)c1cccc(C(C)(C)NC(=O)NC2CCCC2)c1 gave a protection (pct of control) of 2.05%.
In the case of CCCCC(=O)N(c1ccc(OC)cc1)C1C=CS(=O)(=O)C1 (centres undefined), the protection (pct of control) was 43.6% (active).
O=C(NC(=S)Nc1cc(C(F)(F)F)ccc1N1CCOCC1)c1ccc(-c2cccc(Cl)c2)o1 gave a protection (pct of control) of 1.76%.
CC(=O)Nc1ccc(C(=O)CSc2nnc(Cc3ccccc3)o2)cc1 gave a protection (pct of control) of 5.61%.
CCCCCCCCC(=O)NCCOc1ccccc1 showed a protection (pct of control) of 6.49%.
COc1ccc(C(=O)Nc2sc(C)c(C)c2CN2CCOCC2)cc1 showed a protection (pct of control) of 13.1%.
For CCc1cc(C(=O)OC)c(NC(=O)CC2Sc3ccc(C(F)(F)F)cc3NC2=O)s1 (centres undefined), the protection (pct of control) was 11.3%.
Work on COc1ccccc1NC(=O)CSc1nnc(Cc2cccn2C)n1-c1ccc(F)cc1 yielded a protection (pct of control) of 15.6%.
In the case of CCOC(=O)CNC(=O)/C=C/c1c(Cl)cccc1Cl, the protection (pct of control) was 1.29%.
In the case of CC1(C)CCc2nc(SCc3ccccc3)c(C#N)cc2C1, the protection (pct of control) was 17.7%.
For Cn1nccc1CNC(=O)c1ccnn1C, the protection (pct of control) was 24.5%.
With CCCCC(=O)Nc1ccc2c(c1)OCCO2 the protection (pct of control) was 11%.
With COc1ccc(C)cc1NC(=O)CCC(=O)Nc1nnc(C(F)(F)F)s1 the protection (pct of control) was 11.8%.
For Cc1ccc2nsnc2c1NC(=O)c1ccccc1[N+](=O)[O-], the protection (pct of control) was 5.19%.
With Cc1nn(Cc2ccc(Cl)cc2)c(Cl)c1/C=N/NC(=O)c1cccnc1 the protection (pct of control) was 11.1%.
Compound CCOCCCNC(=O)C(NC(=O)CNC(=O)c1ccccc1)c1ccc(C)cc1 (centres undefined) has a protection (pct of control) of 7.37%.

Source: PubChem BioAssay AID841 (Emory University Molecular Libraries Screening Center, 2007)
